Measured values: PubChem BioAssay (NCATS)
Results filed as inconclusive are left out. The source made the active and inactive calls. Calls come from the whole dose curve; as a rule, active = well fitted cell-killing curve with a large enough effect; inconclusive = small, poorly fitted or top-dose-only effect, or effect the other way; inactive = flat fitted curve, though single readings scatter.

Assays:
Assay in all cases: Primary qHTS to identify gynecologic anti-cancer compounds using libraries of approved drugs and bioactive compounds (AID 1345084); note: nearly all actives have a fitted effect of over 55% in size
[1] = tested on: C33A; details: Gynecologic cancer cell panel viability, ATPlite luminescence, 48 h; series mostly up to 57.5 µM
In short: (§1)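 48 h compound exposure at 37 C, 5% CO2; five-point qHTS. ATPlite luminescence readout of cell ATP.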

[2] = tested on: CAOV3; details: Gynecologic cancer cell panel viability, ATPlite luminescence, 48 h; series mostly up to 57.5 µM
In short: as §1

[3] = tested on: CASKI; details: Gynecologic cancer cell panel viability, ATPlite luminescence, 48 h; series mostly up to 57.5 µM
In short: as §1

[4] = tested on: Es-2; details: Gynecologic cancer cell panel viability, ATPlite luminescence, 48 h; series mostly up to 57.5 µM
In short: as §1

[5] = tested on: HeLa; details: Gynecologic cancer cell panel viability, ATPlite luminescence, 48 h; series mostly up to 57.5 µM
In short: as §1

[6] = tested on: Hek293T; details: Gynecologic cancer cell panel viability, ATPlite luminescence, 48 h, control line for the selectivity index; series mostly up to 57.5 µM
In short: as §1

[7] = tested on: JEG-3; details: Gynecologic cancer cell panel viability, ATPlite luminescence, 48 h; series mostly up to 57.5 µM
In short: as §1

[8] = tested on: OV90; details: Gynecologic cancer cell panel viability, ATPlite luminescence, 48 h; series mostly up to 57.5 µM
In short: as §1

[9] = tested on: PA-1; details: Gynecologic cancer cell panel viability, ATPlite luminescence, 48 h; series mostly up to 57.5 µM
In short: as §1

Measured: Potency

CC1=CC2/C=C(\C)CCC3OC(C)(C)OC3CCC(=O)C23C(=O)NC(CC(C)C)C3C1C (stereo unspecified)
inactive: [1] | [2] | [3] | [4] | [5] | [6] | [7] | [8] | [9]

CCN(CC)CCCS(=O)(=O)N[C@H](CCc1ccccc1)c1nc(Cc2ccc(Br)cc2)no1
inactive: [1] | [2] | [3] | [4] | [5] | [6] | [7] | [8] | [9]

CC1(C=O)CCCC2(C)C1CCC13CC(CO)C(CCC12)C3 (stereo unspecified)
inactive: [1] | [2] | [3] | [4] | [5] | [6] | [7] | [8] | [9]

COc1ccc(S(=O)(=O)Nc2cc(Cl)cc(Cl)c2OC)cc1N1CCNCC1
inactive: [1] | [2] | [3] | [4] | [5] | [6] | [7] | [8] | [9]

COc1cc(F)c(C(C)C)cc1-c1ccc(C(F)(F)F)cc1CN1C(=O)OC(c2cc(C(F)(F)F)cc(C(F)(F)F)c2)C1C (stereo unspecified)
inactive: [1] | [2] | [3] | [4] | [5] | [6] | [7] | [8] | [9]

CCOc1cn(-c2ccc(F)cc2C)nc1C(=O)Nc1ccc(Oc2ccnc3cc(OC)c(OC)cc23)c(F)c1
inactive: [1] | [2] | [3] | [4] | [5] | [6] | [7] | [8] | [9]

CC1=C(C(=O)Nc2cc(Cl)ccc2Cl)C(c2ccco2)C2=C(CCCC2=O)N1 (stereo unspecified)
inactive: [1] | [2] | [3] | [4] | [5] | [6] | [7] | [8] | [9]

C[C@@H](c1ccc2nccn2c1)n1nnc2ncc(-c3cnn(C)c3)nc21
inactive: [1] | [2] | [3] | [4] | [5] | [6] | [7] | [8] | [9]

COc1cc(OC)c(NC(=O)c2ccc(Cc3cc4c(cc3C)C(C)(C)CCC4(C)C)o2)c(OC)c1
inactive: [1] | [2] | [3] | [4] | [5] | [6] | [7] | [8] | [9]

Cc1cc(C)nc(SCC(=O)Nc2ncc(Cc3cccc4ccccc34)s2)n1
inactive: [1] | [2] | [3] | [4] | [5] | [6] | [7] | [8] | [9]

O=C(NS(=O)(=O)c1ccc(Br)s1)c1ccc(Cl)cc1Cl
inactive: [1] | [2] | [3] | [4] | [5] | [6] | [7] | [8] | [9]

CC(C)(C)c1ccc(C(=O)Nc2cc(Cl)c(Br)cc2C(=O)O)cc1
inactive: [1] | [2] | [3] | [4] | [5] | [6] | [7] | [8] | [9]

COC1CC(=O)C23C(=O)NC(CC(C)C)C2C(C)C(C)=CC3/C=C(\C)CCCC1O (stereo unspecified)
inactive: [1] | [2] | [3] | [4] | [5] | [6] | [7] | [8] | [9]

CCOC(=O)c1ccc(OCCC2CCN(c3ccc(C)nn3)CC2)cc1
inactive: [1] | [2] | [3] | [4] | [5] | [6] | [7] | [8] | [9]

O=[N+]([O-])c1cn2c(n1)OC[C@@H](OCc1ccc(-c3ccc(OC(F)(F)F)cc3)nc1)C2
inactive: [1] | [2] | [3] | [4] | [5] | [6] | [7] | [8] | [9]

CC[C@H](C)/C=C(C)/C=C/C1=CC2=CC(=O)[C@]3(C)OC(=O)[C@@H](C(C)=O)[C@@H]3C2=CO1
inactive: [1] | [2] | [3] | [4] | [5] | [6] | [7] | [8] | [9]

Cc1ccc(CNc2ncnc3ccc(-c4ccc(CO)o4)cc23)o1
inactive: [1] | [2] | [3] | [4] | [5] | [6] | [7] | [8] | [9]

CC(=O)OC1C(O)CC2(C)C(CCC3(C)C2CC=C2C4C5(CCC(CO[C@@H]6O[C@H](CO)[C@@H](O)[C@H](O)[C@H]6O)(OC5=O)C4(C)O)C(O)CC23C)C1(C)C (stereo partly specified)
inactive: [1] | [2] | [3] | [4] | [5] | [6] | [7] | [8] | [9]

COc1cc(-c2nc(N[C@H](CO)Cc3ccccc3)ccc2C(=O)NCCOc2ccccc2)cc(OC)c1OC
inactive: [1] | [2] | [3] | [4] | [5] | [6] | [7] | [8] | [9]

CCCCOc1ccc(S(=O)(=O)n2c(C)nc3ccccc32)cc1
inactive: [1] | [2] | [3] | [4] | [5] | [6] | [7] | [8] | [9]

CC1(NC(=O)c2ccc(C#Cc3cccc(F)c3)cn2)COC1
inactive: [1] | [2] | [3] | [4] | [5] | [6] | [7] | [8] | [9]

CC(C)Oc1ccc(-c2cnc3c(-c4ccnc5ccccc45)cnn3c2)cc1
inactive: [1] | [2] | [3] | [4] | [5] | [6] | [7] | [8] | [9]

CN1CCN(C(=O)CN[C@@H]2C[C@H]2c2ccc(OCc3ccccc3)cc2)CC1
inactive: [1] | [2] | [3] | [4] | [5] | [6] | [7] | [8] | [9]

COc1ccc(C2(N(C)C(=O)c3ccc(NC(=O)c4ccco4)cc3)CCOCC2)cc1
inactive: [1] | [2] | [3] | [4] | [5] | [6] | [7] | [8] | [9]
